RORg inh: blocks mouse ROR gamma transcriptional activity. P51450. Drosophila S2 Gal4-RORgamma UAS-luciferase reporter, 20 h. Potency, µM (doses to about 53.6 µM), for the others: at the top dose activity change, negative = inhibition, most hits filed as inhibitors. hit rate 5.4% among 310,000. AID 2551; note: potency is the fitted concentration of half-maximal effect; nearly all actives have a fitted effect of over 60% in size
Target sequence (P51450 whole entry, looked up, the tested form may be a part): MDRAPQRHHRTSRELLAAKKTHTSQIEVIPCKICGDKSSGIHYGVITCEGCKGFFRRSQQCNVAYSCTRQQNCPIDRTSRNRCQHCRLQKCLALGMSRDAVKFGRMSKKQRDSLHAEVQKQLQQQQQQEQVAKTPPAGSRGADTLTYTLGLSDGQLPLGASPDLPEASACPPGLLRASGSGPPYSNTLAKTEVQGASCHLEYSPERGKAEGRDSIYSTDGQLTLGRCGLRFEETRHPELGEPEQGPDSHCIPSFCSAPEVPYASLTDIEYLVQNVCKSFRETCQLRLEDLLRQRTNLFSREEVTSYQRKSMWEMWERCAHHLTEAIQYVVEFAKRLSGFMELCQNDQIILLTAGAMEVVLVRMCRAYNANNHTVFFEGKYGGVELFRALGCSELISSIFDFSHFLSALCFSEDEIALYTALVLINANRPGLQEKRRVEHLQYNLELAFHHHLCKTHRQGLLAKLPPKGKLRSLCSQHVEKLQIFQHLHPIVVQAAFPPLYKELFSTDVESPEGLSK
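Schneider cells (Drosophila), stable Gal4 DBD–ROR gamma + UAS-luc; 1 hr cmpd preincubation; Cu2+ induction 700 uM final; 20 hr ambient; luminescence.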
IL1B secr inh: inflammasome signaling inhibition, IL-1 beta readout. THP-1 LPS/ATP IL-1B secretion, AlphaLISA, 16 h; hits give low values. activity change, % at 57.5 µM. hit rate 4.7% among 360,000; in the data active = activity change below about -50%; inconclusive = mostly about -30% to -49%
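Secreted IL-1B measured by AlphaLISA bead assay after 16 h compound exposure of THP-1 cells; compounds (final up to 57.5 uM) added 1 h before LPS (250 ng/mL) and ATP (1.25 mM) stimulation; lower signal means less secretion.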
Gal4-VP16 FLuc: Gal4-VP16 reporter inhibition counter-screen. AID 2546. hit rate 3.5% among 310,000. Drosophila S2 Gal4-VP16 UAS-luciferase, luminescence, 20 h. Potency, µM (titrated, usually from 53.6 µM), for the others: top-dose activity, negative = inhibition, actives largely listed as inhibitors;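 note: Gal4-VP16 expression switched on by copper sulfate through the metallothionein promoter; potency is the fitted concentration of half-maximal effect; nearly all actives have a fitted effect of over 50% in size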
TDP1 cell CPT: growth inhibition of DT40 Tdp1-/-;hTDP1 cells with camptothecin (screen for TDP1 inhibitors); chicken DT40 Tdp1-/-;hTDP1 cells + 20 nM CPT, ATP luminescence, 48 h; Potency, µM (top dose mostly 46.2 µM), without a hit: at the highest dose activity change, negative = growth inhibition, hits mostly inhibitors; hit rate 12% among 420,000; note: potency is the fitted concentration of half-maximal effect; nearly all actives have a fitted effect of over 55% in size
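Cell growth measured by CellTiter-Glo luminescence after a minimum 48 h, 37 C compound exposure with 20 nM CPT in Tdp1-knockout DT40 cells stably expressing hTDP1, seeded 400/well; qHTS titration format.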
LDHA block: LDHA (human) enzyme inhibition; P00338; purified LDHA, NADH/diaphorase-resazurin fluorescence; hits give low values; activity change, % (values are at about 110 or 230 µM); hit rate 0.15% among 480,000; in the data active = activity change below about -30%; inconclusive = mostly about -25% to -30%;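 note: plate controls were DMSO wells for no effect and wells without enzyme for full effect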
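Human LDH5 (2 nM) was incubated with 0.06 mM NADH and 0.2 mM pyruvate for 5 min at room temperature in Tris pH 7.4. Remaining NADH was coupled through diaphorase/resazurin, and resorufin fluorescence was read at 0 and 20 min.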
DT40 TDP1 no CPT: qHTS for Inhibitors of human tyrosyl-DNA phosphodiesterase 1 (TDP1): qHTS in cells in absence of CPT | DT40 Tdp1-/- hTDP1 cells, no CPT, ATP luminescence, 48 h | Potency, µM (titrated, usually from 46.2 µM), for the others: at the top dose activity change, negative = growth inhibition, most hits filed as inhibitors | hit rate 15% among 420,000 | AID 686978, 2013; note: potency is the fitted concentration of half-maximal effect; nearly all actives have a fitted effect of over 55% in size
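Growth kinetics read by CellTiter-Glo luminescence after ≥48 hr at 37 °C. Cells: DT40 Tdp1-/- stably carrying human TDP1, 400 per well, compound exposure in the absence of CPT (DMSO vehicle).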
An asterisk follows results filed as active; ? = inconclusive; . = not tested or not shown. This is a sample that favours compounds with a hit; in the whole collection about 18% have one here. Unless noted, calls come from the whole dose curve; as a rule, active = well fitted curve in the direction sought with a large enough effect; inconclusive = small, poorly fitted or top-dose-only effect, or another doubt; inactive = no such curve, though single readings can be large; an effect the other way counts as inactive or inconclusive. Unless noted, % is set by controls: 0 for no effect and ±100 for the full control effect.

SMILES	RORg inh	IL1B secr inh	Gal4-VP16 FLuc	TDP1 cell CPT	LDHA block	DT40 TDP1 no CPT
O=C(C1CCCCC1)N1CCC2CC1c1cc(N3CCCCC3)ccc12 (stereo unspecified)	.	51	.	18µM*	-1	21µM*
CCCCCCNc1nc2c(c(=O)[nH]c(=O)n2C)n1Cc1cccc(C)c1	.	.	.	.	4	.
CCOC(=O)COc1ccc2c(=O)c(-c3ccc(OC)cc3)coc2c1	.	.	.	.	28	.
Cc1cccc(OCc2nnc(SCC(=O)NCCc3ccccc3)o2)c1	-14%	13	3%	-1%	-8	-8%
CCOc1ccccc1C(=O)NCCN1CCC(n2c(=O)[nH]c3ccccc32)CC1	.	-25	.	23µM*	5	29µM*
COC(=O)c1cnc(N2CCN(c3ccccc3)CC2)c2ccccc12	.	.	.	.	-20	.
Cc1cc(C(=O)N/N=C/c2ccc(OCc3ccccc3)cc2)c(C)o1	?	-22	-16%	?	-5	16µM*
COc1ccc(-c2csc(N3CCN(C(=O)c4ccccc4)CC3)n2)cc1	17%	-19	-3%	?	-7	?
Oc1ccc(N=Nc2ccc3c(c2)OCCO3)c(O)c1	8.9µM*	-13	10µM*	?	0	?
CCOC(=O)[C@]12CCC=C1N(Cc1ccc3c(c1)OCO3)C(=O)[C@H](CC(=O)NCCCCc1ccccc1)C2	.	-69*	.	?	6	21µM*
N#Cc1c(-c2ccccc2)cc(-c2ccc(O)cc2)nc1N	?	-2	-10%	?	-4	?
NC1=NC(c2cccc(Cl)c2)N(CCc2ccc(F)cc2)C(N)=N1 (stereo unspecified)	-32%	.	4%	?	-9	23µM*
CCCCCNc1nc2c(c(=O)n(C)c(=O)n2C)n1Cc1ccccc1F	.	.	.	.	16	.
O=C(CCC1CCCC1)Nc1cccc2ncccc12	.	.	.	.	7	.
COc1ccc(NC(=O)c2cccc(N3C(=O)NC4CC3(C)Oc3ccccc34)c2)cc1 (stereo unspecified)	8%	-15	-1%	?	-3	?
O=C(CSc1ccccc1F)NCCN1C(=O)CSC1=O	.	-2	.	0%	-2	-19%
COc1cc(-c2nc(C(=O)NCC3CCCO3)cc3c2[nH]c2ccccc23)cc(OC)c1OC (stereo unspecified)	?	-18	-17%	5.8µM*	4	7.3µM*
COc1cc(-c2cc(-c3ccc(O)cc3)nc(N)c2C#N)ccc1O	2%	-65*	0%	-96%	-10	?
Cc1ccc(NNC(=O)CCc2ccccc2)c(C)c1	4%	.	16%	-7%	-5	-3%
CC(=O)Nc1cccc(NC(=O)CSCc2nc3ccccc3c(=O)[nH]2)c1	.	.	.	.	1	.
COCc1ccc(O)c2ncccc12	6.3µM*	118	3.2µM*	4.6µM*	6	4.6µM*
CCc1ccc(/C=C/C(=O)c2ccc(CC(=O)O)cc2)cc1	.	.	.	.	-1	.
CCc1ccc(OCCCC(=O)NCc2ccccc2)cc1	?	6	-5%	29µM*	-4	21µM*
CSc1nc(Cl)cc(Sc2ccc(C)cc2)n1	.	.	.	.	5	.
Clc1cccc(Cl)c1CNc1n[nH]c(-c2ccco2)n1	.	.	.	.	2	.
CN1CCc2c(n(CC(O)CN3C(=O)c4ccccc4S3(=O)=O)c3ccccc23)C1=O (stereo unspecified)	?	-19	-2%	5%	-7	-9%
CCN1C(=O)c2ccccc2Sc2ccc(NC(=O)N3CCN(c4cc(C)ccc4C)CC3)cc21	.	.	.	5.8µM*	-2	4.1µM*
